Measurements reported in PubChem BioAssay (Tox21).
“And” between values parts separate entries of the source, which are not always exact repeats. Identical values can stand only once. Inconclusive results are not listed. A call without a number means that no potency is given here. The source holds several records for some structures; these can differ, active in one and inactive in another. The source made the active and inactive calls. Unless noted, calls follow the shape of the dose curve; as a rule, active = well fitted cell-killing curve with a large enough effect in the repeat runs; inconclusive = weak or mixed curves, or effect the other way; inactive = no such curve, though single readings can be large or run the other way.

Target: Progesterone receptor (Homo sapiens) (UniProt P06401)
Sequence (P06401 whole entry, looked up): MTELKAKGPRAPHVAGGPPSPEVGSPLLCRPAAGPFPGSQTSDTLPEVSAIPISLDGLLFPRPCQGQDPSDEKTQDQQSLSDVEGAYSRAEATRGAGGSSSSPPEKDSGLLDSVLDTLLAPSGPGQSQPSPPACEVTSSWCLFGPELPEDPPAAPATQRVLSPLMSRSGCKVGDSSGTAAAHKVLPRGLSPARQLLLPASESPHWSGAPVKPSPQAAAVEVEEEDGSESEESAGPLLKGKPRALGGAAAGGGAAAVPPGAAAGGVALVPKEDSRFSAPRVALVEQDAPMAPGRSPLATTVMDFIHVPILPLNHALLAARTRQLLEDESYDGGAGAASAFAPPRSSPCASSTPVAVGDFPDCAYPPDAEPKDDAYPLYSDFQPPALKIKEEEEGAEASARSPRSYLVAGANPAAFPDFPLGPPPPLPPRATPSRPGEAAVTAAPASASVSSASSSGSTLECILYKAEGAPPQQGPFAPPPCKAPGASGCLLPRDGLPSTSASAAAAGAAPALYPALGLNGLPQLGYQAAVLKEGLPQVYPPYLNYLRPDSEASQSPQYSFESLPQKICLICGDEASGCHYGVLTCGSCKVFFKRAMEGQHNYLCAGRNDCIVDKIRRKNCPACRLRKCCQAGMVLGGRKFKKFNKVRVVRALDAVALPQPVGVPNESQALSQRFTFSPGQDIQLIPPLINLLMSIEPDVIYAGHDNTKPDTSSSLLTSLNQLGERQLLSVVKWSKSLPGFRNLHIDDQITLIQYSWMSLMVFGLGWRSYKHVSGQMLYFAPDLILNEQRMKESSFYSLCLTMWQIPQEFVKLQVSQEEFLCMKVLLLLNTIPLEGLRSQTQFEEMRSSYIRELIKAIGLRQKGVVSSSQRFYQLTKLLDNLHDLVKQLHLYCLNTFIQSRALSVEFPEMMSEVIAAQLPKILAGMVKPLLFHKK
Experiment: qHTS assay to identify small molecule antagonists of the progesterone receptor (PR) signaling pathway (AID 1346795; active = well fitted inhibition curve with a large enough effect in the signal ratio in the repeat runs, not every such curve was filed as active; the % refers to the signal ratio; also: potency is read from the fitted curve at half-maximal effect)
Settings: PR-UAS-bla HEK293T, beta-lactamase FRET ratio, 16 h; series mostly up to 92.4 µM
Method in brief: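 PR-UAS-bla HEK293T cells with beta-lactamase reporter under UAS control, in 2% charcoal-stripped FBS, treated with compounds plus 1 nM promegestone (R5020, final) for 16 hr at 37C. Read-out: FRET beta-lactamase substrate fluorescence after 2 hr at room temperature.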
With `CC(=O)C1=C(C)[C@@H]2C[C@@]3(C1)[C@H](C)CC[C@H]3C2(C)C` the Potency was “inactive”. In the case of `O=C(O)CP(=O)(O)O`, the Potency is reported as “inactive”. In the case of `COC(=O)/C=C/c1ccccc1`, the Potency is reported as “inactive”. In the case of `CC(C)(O)CCC(C)(C)O`, the Potency is reported as “inactive”. In the case of `COC(=O)c1cccc(C(=O)OC)c1`, the Potency is reported as “inactive”. In the case of `CCCCN(CCO)CCCC`, the Potency is reported as “inactive”. With `O=C1NCC2(CCN(CCc3ccccc3)CC2)O1` the Potency was “inactive”. With `CC(=O)Nc1ccc(C(=O)CCl)cc1` the Potency was “inactive”. In the case of `O=C(O)CCc1ccccc1`, the Potency is reported as “inactive”. For `CC(C)(C)c1cc(C(C)(C)C)c(O)c(C(C)(C)C)c1`, the Potency was “inactive”. In the case of `C1COC(NC(C2CC2)C2CC2)=N1`, the Potency is reported as “inactive”. With `CCCNC(C)C(=O)Nc1ccccc1C` (stereo unspecified) the Potency was “inactive”. In the case of `Cc1ccnc2c1NC(=O)c1cccnc1N2C1CC1`, the Potency is reported as “inactive”. In the case of `Cc1scc2c1N(C(=O)CN1CCN(C)CC1)c1ccccc1NC2=O`, the Potency is reported as “inactive”. With `NNCCc1ccccc1` the Potency was “inactive”. In the case of `Nc1ccc(O)cc1`, the Potency is reported as “inactive”. For `CCC(C)(Oc1ccc(C2(c3ccc(OC(C)(CC)C(=O)O)cc3)CCCCC2)cc1)C(=O)O` (stereo unspecified), the Potency was “inactive”. For `C=CC(=O)OCCCCCCOC(=O)C=C`, the Potency was “inactive”. For `COc1nc(C)nc(Cl)c1NC1=NCCN1`, the Potency was “inactive”. In the case of `CC(C)(C)c1ccccc1`, the Potency is reported as “inactive”. With `CCCCOCCOC(=O)c1ccccc1C(=O)OCCOCCCC` the Potency was 53.3 µM (active). For `Cc1cc(C(C)(C)C)c(O)c(C(C)(C)C)c1`, the Potency was “inactive”. In the case of `CCCCC/C=C/CC1CC(=O)OC1=O` (stereo unspecified), the Potency is reported as “inactive”. In the case of `NC(Cc1ccc(Cl)cc1)C(=O)O` (stereo unspecified), the activity change, negative = inhibition is reported as -0.261% [at 0.348 µM] (inactive). In the case of `Nc1nc2ccccc2[nH]1`, the Potency is reported as “inactive”. For `CCC(CO)(CO)COCC(CC)(CO)CO`, the Potency was “inactive”. For `CCOc1ccccc1C(N)=O`, the Potency was “inactive and 26.6 µM (active)”. In the case of `Cc1cccc2n[nH]nc12`, the Potency is reported as “inactive”. With `CCCC(=O)c1ccccc1` the Potency was “inactive”. For `CC[C@@H](N)CO`, the Potency was “inactive”. For `c1ccc2c(c1)CCCC2C1=NCCN1` (stereo unspecified), the Potency was “inactive”. In the case of `CC(=O)OCC1=C(C(=O)O)N2C(=O)[C@@H](NC(=O)Cc3cccs3)[C@H]2SC1`, the Potency is reported as “inactive”. For `NC(N)=NC(=O)Cc1c(Cl)cccc1Cl`, the Potency was “inactive”. In the case of `CC1=C(C=O)C(C)(C)CC=C1`, the Potency is reported as “inactive”. In the case of `Cc1occc(=O)c1OC(=O)C(C)C`, the Potency is reported as “inactive”. In the case of `CCN1CCCC1CNC(=O)c1cc(S(=O)(=O)CC)c(N)cc1OC` (stereo unspecified), the Potency is reported as “inactive”. In the case of `Clc1ccc2c(c1)C(N1CCNCC1)=Nc1ccccc1O2`, the Potency is reported as 5.45 µM (active) and inactive.

System: not listed separately
Experiment: qHTS assay to identify small molecule antagonists of the progesterone receptor (PR) signaling pathway - cell viability counter screen (AID 1346798); also: nearly all actives have a fitted effect of over 50% in size
Settings: PR-UAS-bla HEK293T viability, CellTiter-Glo luminescence, 16 h; series mostly up to 92.4 µM
Method in brief: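 PR-UAS-bla HEK293T cells, 3,000/well in 2% charcoal-stripped FBS medium, dosed with compounds plus R5020 agonist and incubated 16 h at 37C. Viability then measured in the same wells by CellTiter-Glo luminescence after 30 min at RT.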
In the case of `CC(=O)C1=C(C)[C@@H]2C[C@@]3(C1)[C@H](C)CC[C@H]3C2(C)C`, the Potency is reported as “inactive”. In the case of `O=C(O)CP(=O)(O)O`, the Potency is reported as “inactive”. With `COC(=O)/C=C/c1ccccc1` the Potency was “inactive”. In the case of `CC(C)(O)CCC(C)(C)O`, the Potency is reported as “inactive”. With `COC(=O)c1cccc(C(=O)OC)c1` the Potency was “inactive”. With `CCCCN(CCO)CCCC` the Potency was “inactive”. For `O=C1NCC2(CCN(CCc3ccccc3)CC2)O1`, the Potency was “inactive”. In the case of `CC(=O)Nc1ccc(C(=O)CCl)cc1`, the Potency is reported as “inactive”. With `O=C(O)CCc1ccccc1` the Potency was “inactive”. For `CC(C)(C)c1cc(C(C)(C)C)c(O)c(C(C)(C)C)c1`, the Potency was “inactive”. In the case of `C1COC(NC(C2CC2)C2CC2)=N1`, the Potency is reported as “inactive”. With `CCCNC(C)C(=O)Nc1ccccc1C` (stereo unspecified) the Potency was “inactive”. With `Cc1ccnc2c1NC(=O)c1cccnc1N2C1CC1` the Potency was “inactive”. For `Cc1scc2c1N(C(=O)CN1CCN(C)CC1)c1ccccc1NC2=O`, the Potency was “inactive”. With `NNCCc1ccccc1` the Potency was “inactive”. With `Nc1ccc(O)cc1` the Potency was “inactive”. With `CCC(C)(Oc1ccc(C2(c3ccc(OC(C)(CC)C(=O)O)cc3)CCCCC2)cc1)C(=O)O` (stereo unspecified) the Potency was “inactive”. In the case of `C=CC(=O)OCCCCCCOC(=O)C=C`, the Potency is reported as “inactive”. In the case of `COc1nc(C)nc(Cl)c1NC1=NCCN1`, the Potency is reported as “inactive”. With `CC(C)(C)c1ccccc1` the Potency was “inactive”. For `CCCCOCCOC(=O)c1ccccc1C(=O)OCCOCCCC`, the Potency was “inactive”. In the case of `Cc1cc(C(C)(C)C)c(O)c(C(C)(C)C)c1`, the Potency is reported as “inactive”. For `CCCCC/C=C/CC1CC(=O)OC1=O` (stereo unspecified), the Potency was “inactive”. In the case of `NC(Cc1ccc(Cl)cc1)C(=O)O` (stereo unspecified), the activity change, negative = cytotoxicity is reported as -9.96% [at 0.348 µM] (inactive). With `Nc1nc2ccccc2[nH]1` the Potency was “inactive”. In the case of `CCC(CO)(CO)COCC(CC)(CO)CO`, the Potency is reported as “inactive”. With `CCOc1ccccc1C(N)=O` the Potency was “inactive”. With `Cc1cccc2n[nH]nc12` the Potency was “inactive”. For `CCCC(=O)c1ccccc1`, the Potency was “inactive”. In the case of `CC[C@@H](N)CO`, the Potency is reported as “inactive”. For `c1ccc2c(c1)CCCC2C1=NCCN1` (stereo unspecified), the Potency was “inactive”. With `CC(=O)OCC1=C(C(=O)O)N2C(=O)[C@@H](NC(=O)Cc3cccs3)[C@H]2SC1` the Potency was “inactive”. With `NC(N)=NC(=O)Cc1c(Cl)cccc1Cl` the Potency was “inactive”. In the case of `CC1=C(C=O)C(C)(C)CC=C1`, the Potency is reported as “inactive”. For `Cc1occc(=O)c1OC(=O)C(C)C`, the Potency was “inactive”. In the case of `CCN1CCCC1CNC(=O)c1cc(S(=O)(=O)CC)c(N)cc1OC` (stereo unspecified), the Potency is reported as “inactive”. With `Clc1ccc2c(c1)C(N1CCNCC1)=Nc1ccccc1O2` the Potency was “inactive”.

System: not listed separately
Experiment: qHTS assay to identify small molecule agonists of the progesterone receptor (PR) signaling pathway - cell viability counter screen (AID 1346799; calls by dose curve; also: nearly all actives have a fitted effect of over 45% in size)
Settings: PR-UAS-bla HEK293T viability, CellTiter-Glo luminescence, 16 h; series mostly up to 92.4 µM
Method in brief: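 Counter screen in the PR-UAS-bla HEK293T wells (2% charcoal-stripped FBS, 16 h compound exposure at 37 C) after the bla read. CellTiter-Glo added, 30 min at room temperature, luminescence read as cell viability.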
With `CC(=O)C1=C(C)[C@@H]2C[C@@]3(C1)[C@H](C)CC[C@H]3C2(C)C` the Potency was “inactive”. In the case of `O=C(O)CP(=O)(O)O`, the Potency is reported as “inactive”. For `COC(=O)/C=C/c1ccccc1`, the Potency was “inactive”. For `CC(C)(O)CCC(C)(C)O`, the Potency was “inactive”. For `COC(=O)c1cccc(C(=O)OC)c1`, the Potency was “inactive”. For `CCCCN(CCO)CCCC`, the Potency was “inactive”. With `O=C1NCC2(CCN(CCc3ccccc3)CC2)O1` the Potency was “inactive”. With `CC(=O)Nc1ccc(C(=O)CCl)cc1` the Potency was “inactive”. For `O=C(O)CCc1ccccc1`, the Potency was “inactive”. With `CC(C)(C)c1cc(C(C)(C)C)c(O)c(C(C)(C)C)c1` the Potency was “inactive”. In the case of `C1COC(NC(C2CC2)C2CC2)=N1`, the Potency is reported as “inactive”. In the case of `CCCNC(C)C(=O)Nc1ccccc1C` (stereo unspecified), the Potency is reported as “inactive”. In the case of `Cc1ccnc2c1NC(=O)c1cccnc1N2C1CC1`, the Potency is reported as “inactive”. With `Cc1scc2c1N(C(=O)CN1CCN(C)CC1)c1ccccc1NC2=O` the Potency was “inactive”. With `NNCCc1ccccc1` the Potency was “inactive”. For `Nc1ccc(O)cc1`, the Potency was “inactive”. In the case of `CCC(C)(Oc1ccc(C2(c3ccc(OC(C)(CC)C(=O)O)cc3)CCCCC2)cc1)C(=O)O` (stereo unspecified), the Potency is reported as “inactive”. With `C=CC(=O)OCCCCCCOC(=O)C=C` the Potency was “inactive”. For `COc1nc(C)nc(Cl)c1NC1=NCCN1`, the Potency was “inactive”. With `CC(C)(C)c1ccccc1` the Potency was “inactive”. With `CCCCOCCOC(=O)c1ccccc1C(=O)OCCOCCCC` the Potency was “inactive”. With `Cc1cc(C(C)(C)C)c(O)c(C(C)(C)C)c1` the Potency was “inactive”. In the case of `CCCCC/C=C/CC1CC(=O)OC1=O` (stereo unspecified), the Potency is reported as “inactive”. For `NC(Cc1ccc(Cl)cc1)C(=O)O` (stereo unspecified), the activity change, negative = cytotoxicity was -7.43% [at 0.349 µM] (inactive). In the case of `Nc1nc2ccccc2[nH]1`, the Potency is reported as “inactive”. With `CCC(CO)(CO)COCC(CC)(CO)CO` the Potency was “inactive”. With `CCOc1ccccc1C(N)=O` the Potency was “inactive”. In the case of `Cc1cccc2n[nH]nc12`, the Potency is reported as “inactive”. With `CCCC(=O)c1ccccc1` the Potency was “inactive”. For `CC[C@@H](N)CO`, the Potency was “inactive”. In the case of `c1ccc2c(c1)CCCC2C1=NCCN1` (stereo unspecified), the Potency is reported as “inactive”. In the case of `CC(=O)OCC1=C(C(=O)O)N2C(=O)[C@@H](NC(=O)Cc3cccs3)[C@H]2SC1`, the Potency is reported as “inactive”. With `NC(N)=NC(=O)Cc1c(Cl)cccc1Cl` the Potency was “inactive”. In the case of `CC1=C(C=O)C(C)(C)CC=C1`, the Potency is reported as “inactive”. With `Cc1occc(=O)c1OC(=O)C(C)C` the Potency was “inactive”. With `CCN1CCCC1CNC(=O)c1cc(S(=O)(=O)CC)c(N)cc1OC` (stereo unspecified) the Potency was “inactive”. For `Clc1ccc2c(c1)C(N1CCNCC1)=Nc1ccccc1O2`, the Potency was “inactive”.
